Experimental data as given in PubChem BioAssay (Tox21).
Inconclusive results are not listed. Active and inactive are the calls of the source. Unless noted, calls follow the shape of the dose curve; as a rule, active = well fitted curve in the direction sought with a large enough effect in the repeat runs; inconclusive = weak or mixed curves; inactive = no such curve, though single readings can be large; an effect the other way counts as inactive or inconclusive.

Assays:
[1] = qHTS assay for small molecule agonists of the p53 signaling pathway (AID 651631; calls by dose curve; also: nearly all actives have a fitted effect of over 15% in size)
Method in brief: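 p53RE-bla HCT-116 cells; compounds 16 h, 37 °C; LiveBLAzer B/G FRET substrate 2 h RT; fluorescence intensity read-out, qHTS format.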

[2] = qHTS assay for small molecules that induce genotoxicity in human embryonic kidney cells expressing luciferase-tagged ATAD5 (AID 651632); also: nearly all actives have a fitted effect of over 15% in size
Method in brief: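 A rise in luciferase signal from ATAD5-tagged HEK293T cells marks genetic stress. Cells were exposed to compounds for 16 hr at 37C, 5% CO2, then luciferase was quantified after a 30 min room-temperature incubation with Amplite.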

[3] = qHTS assay for small molecule agonists of the p53 signaling pathway - cell viability (AID 651633; calls by dose curve;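 also: p53RE-bla HCT reporter cells with a stable beta-lactamase p53 reporter; series mostly up to about 83 µM; nearly all actives have a fitted effect of over 30% in size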)
Method in brief: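 Viability counter-read: CellTiter-Glo luminescence (30 min, room temperature) in the same p53RE-bla plates. These plates had been exposed to compounds for 16 h at 37 C.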

[4] = qHTS assay for small molecule disruptors of the mitochondrial membrane potential - cell viability (AID 720634; calls by dose curve;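 also: human HepG2 liver cancer cells; series mostly up to about 83 µM; nearly all actives have a fitted effect of over 20% in size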)
Method in brief: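 Cytotoxicity was quantified from ATP content by CellTiter-Glo luminescence in the same wells as the MMP dye read-out. HepG2 (2,000 cells/well) were plated overnight and exposed to compounds for 1 hr at 37 C.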

[5] = qHTS assay for small molecule disruptors of the mitochondrial membrane potential (AID 720635)
Method in brief: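 Mitochondrial membrane potential tracked with Mito-MPS dye, red aggregates (ex 540/em 590 nm) against green monomers (ex 490/em 535 nm). Compound treatment 1 hr at 37C, dye 30 min in HepG2.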

[6] = qHTS assay to test for compound auto fluorescence at 590 nm (red) in HepG2 cells (AID 720674)
Method in brief: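 We screened compounds on adherent HepG2 cells, incubating them for an hour at 37 C in 5% CO2 before reading emission at 590 nm under 540 nm excitation; values reflect equivalence to Rose Bengal sodium fluorescence.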

[7] = qHTS assay to test for compound auto fluorescence at 535 nm (green) in HepG2 cells (AID 720675)
[8] = qHTS assay to test for compound auto fluorescence at 460 nm (blue) in HEK293 cells (AID 720678)
Method in brief: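 Cells were seeded and left to adhere for 4-5 hr at 37C. Compounds were then pin-transferred. After an overnight incubation at 37C under 5% CO2, intrinsic fluorescence at 405/460 nm was measured and referenced to triamterene.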

[9] = qHTS assay to test for compound auto fluorescence at 590 nm (red) in HEK293 cells (AID 720679)
Method in brief: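 Each well held 2,000 HEK293 cells in medium containing 10% dialyzed FBS. Following 4-5 hr attachment at 37C, 23 nL test compound or DMSO was added; plates sat overnight, and red fluorescence (540/590nm) was recorded.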

[10] = qHTS assay to test for compound auto fluorescence at 535 nm (green) in HEK293 cells (AID 720680)
[11] = qHTS assay to test for compound auto fluorescence at 460 nm (blue) in HEK293 cell free culture (AID 720681)
Method in brief: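 Blue fluorescence (Ex 405/Em 460 nm, triamterene-equivalent) was read immediately after pin transfer of compound or DMSO into medium (DMEM, 10% FBS) without cells.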

[12] = qHTS assay to test for compound auto fluorescence at 535 nm (green) in HEK293 cell free culture (AID 720682)
Method in brief: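 Cell-free medium (DMEM, 10% FBS) receives compound or DMSO by pintool. Plate read directly at Ex 485/Em 535 nm. Signal converted to fluorescein equivalency.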

[13] = qHTS assay to test for compound auto fluorescence at 590 nm (red) in HEK293 cell free culture (AID 720683)
Method in brief: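 Red-channel autofluorescence of compounds in culture medium (DMEM, 10% FBS), no cells, measured at 540/590 nm. Rose Bengal sodium is the reference fluorophore for equivalence.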

[14] = qHTS assay to test for compound auto fluorescence at 590 nm (red) in HepG2 cell free culture (AID 720684)
Method in brief: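 Cell-free; medium MEM + 10% FBS; compound or DMSO added by pintool; read Ex 540/Em 590 nm; Rose Bengal sodium as red reference fluorophore.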

[15] = qHTS assay to test for compound auto fluorescence at 460 nm (blue) in HepG2 cell free culture (AID 720685)
Method in brief: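 Cell-free plates of MEM plus 10% FBS received 23 nL compound or DMSO vehicle; blue-channel (405/460 nm) intensity scored against triamterene as reference fluorophore.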

[16] = qHTS assay to test for compound auto fluorescence at 535 nm (green) in HepG2 cell free culture (AID 720686)
[17] = qHTS assay to test for compound auto fluorescence at 460 nm (blue) in HepG2 cells (AID 720687)
Method in brief: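 Blue-channel autofluorescence (Ex/Em 405/460 nm, triamterene-equivalent) was measured after 1 hr compound exposure at 37 C, 5% CO2. Cells were HepG2, plated overnight at 37 C in MEM plus 10% FBS.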

[18] = target: Glucocorticoid receptor (Homo sapiens) (UniProt P04150); experiment: qHTS assay to identify small molecule agonists of the glucocorticoid receptor (GR) signaling pathway (AID 720691; active = well fitted activation curve with a large enough effect in the signal ratio in the repeat runs, not every such curve was filed as active; the % refers to the signal ratio)
Glucocorticoid receptor (Homo sapiens), sequence (P04150 whole entry, looked up): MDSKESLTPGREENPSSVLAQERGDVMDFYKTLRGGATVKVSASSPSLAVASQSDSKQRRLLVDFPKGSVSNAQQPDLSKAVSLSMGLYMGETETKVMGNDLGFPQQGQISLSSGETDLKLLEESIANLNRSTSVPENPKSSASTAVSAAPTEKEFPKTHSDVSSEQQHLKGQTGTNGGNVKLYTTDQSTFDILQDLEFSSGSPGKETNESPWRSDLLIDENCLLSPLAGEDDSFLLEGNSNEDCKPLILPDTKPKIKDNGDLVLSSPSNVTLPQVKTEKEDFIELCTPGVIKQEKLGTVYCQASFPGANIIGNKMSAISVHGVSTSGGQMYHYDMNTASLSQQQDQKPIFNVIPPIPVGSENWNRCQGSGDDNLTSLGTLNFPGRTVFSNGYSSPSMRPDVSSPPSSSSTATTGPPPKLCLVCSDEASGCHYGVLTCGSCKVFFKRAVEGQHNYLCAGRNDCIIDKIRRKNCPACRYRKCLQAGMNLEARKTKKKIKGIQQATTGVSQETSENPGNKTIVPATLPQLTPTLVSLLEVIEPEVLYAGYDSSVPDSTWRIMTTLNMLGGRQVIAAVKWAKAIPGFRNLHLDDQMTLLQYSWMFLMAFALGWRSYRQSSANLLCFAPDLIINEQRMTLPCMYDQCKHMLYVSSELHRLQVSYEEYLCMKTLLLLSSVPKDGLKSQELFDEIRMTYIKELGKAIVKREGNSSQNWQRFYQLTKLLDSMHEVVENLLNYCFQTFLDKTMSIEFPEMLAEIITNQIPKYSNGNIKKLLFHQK
Method in brief: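 Agonist-mode qHTS in HeLa cells stably expressing a glucocorticoid-response-element beta-lactamase reporter. Fluorescence intensity read with FRET substrate (2 h, room temperature) after 18 h compound treatment at 37 C.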

[19] = target: Glucocorticoid receptor (Homo sapiens) (UniProt P04150); experiment: qHTS assay to identify small molecule antagonists of the glucocorticoid receptor (GR) signaling pathway (AID 720692; active = well fitted inhibition curve with a large enough effect in the signal ratio in the repeat runs, not every such curve was filed as active; the % refers to the signal ratio)
Method in brief: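 Inhibition of dexamethasone-driven (5 nM final) beta-lactamase expression was measured in GRE-reporter HeLa cells over 18 h at 37C. Fluorescence was read after 2 h with the B/G FRET substrate at room temperature.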

[20] = qHTS assay for small molecules that induce genotoxicity in human embryonic kidney cells expressing luciferase-tagged ATAD5 - cell viability (AID 651634; calls by dose curve; also: nearly all actives have a fitted effect of over 25% in size)
Method in brief: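 Cytotoxicity counter-readout: after 15.5 hr compound treatment at 37C, live-cell protease activity in ATAD5-luciferase HEK293T cells measured by CellTiter-Fluor fluorescence, 30 min development at 37C.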

Measured: Potency

C=C(C)C1CC=C(C)C(OC(C)=O)C1 (stereo not drawn)
not listed: [20]
inactive: all other assays above

c1cnc2cc3c(cc2n1)C1CNCC3C1
not listed: [3] | [18] | [19]
inactive: all other assays above

COC(=O)c1cccc(C(=O)OC)c1
not listed: [13] | [18] | [19] | [20]
inactive: all other assays above

COc1ccc(Cc2cnc(N)nc2N)cc1OC
not listed: [1] | [10] | [19] | [20]
inactive: all other assays above

NCCO
not listed: [3] | [5] | [6] | [13] | [19] | [20]
inactive: all other assays above

CC1COc2c(N3CCN(C)CC3)c(F)cc3c(=O)c(C(=O)O)cn1c23 (stereo not drawn)
not listed: [3] | [4] | [5] | [18] | [19] | [20]
inactive: all other assays above

CC(=O)CC(=O)Nc1ccc2[nH]c(=O)[nH]c2c1
not listed: [1] | [18] | [19]
inactive: all other assays above
